For 33 molecules, inhibition results are on record in PubChem BioAssay AID434927 (Sanford-Burnham Center for Chemical Genomics, 2010).

The source made the active and inactive calls.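 How the source made its calls: active means inhibition above about 23% in any of six single-dose repeats (limit read from the data); inactive means the rest.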

The target of the test is Intestinal-type alkaline phosphatase (Homo sapiens) (UniProt P09923). Put plainly: suppression of intestinal alkaline phosphatase activity – biochemical, luminescence, single concentration, uHTS hits, confirmation (AID 434927).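 Further: plate controls were DMSO wells with enzyme for no effect and wells lacking enzyme for full effect.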 To be noted: purified human IAP, CDP-Star luminescence, 30 min; at 8.3 µM; hits give high values.
Chain of Intestinal-type alkaline phosphatase (Homo sapiens) (P09923 whole entry, looked up): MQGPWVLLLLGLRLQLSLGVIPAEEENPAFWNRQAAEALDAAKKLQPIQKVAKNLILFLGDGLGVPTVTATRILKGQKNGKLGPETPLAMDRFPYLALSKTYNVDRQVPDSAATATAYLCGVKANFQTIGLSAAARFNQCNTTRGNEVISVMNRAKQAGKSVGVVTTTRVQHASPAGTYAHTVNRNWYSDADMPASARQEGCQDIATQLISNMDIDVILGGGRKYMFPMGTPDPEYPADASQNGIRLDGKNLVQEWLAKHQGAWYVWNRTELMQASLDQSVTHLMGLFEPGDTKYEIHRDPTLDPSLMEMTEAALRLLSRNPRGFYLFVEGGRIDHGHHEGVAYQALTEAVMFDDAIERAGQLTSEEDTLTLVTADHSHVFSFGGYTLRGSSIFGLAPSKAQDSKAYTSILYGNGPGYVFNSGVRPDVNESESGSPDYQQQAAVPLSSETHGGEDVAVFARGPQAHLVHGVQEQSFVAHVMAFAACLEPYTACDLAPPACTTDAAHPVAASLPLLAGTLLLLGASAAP
The term inhibition denotes the relative decrease from the control value, in per cent. For the molecule `CC(C)(C)NC(=O)C(=O)NNC(=O)COc1ccccc1`, the inhibition was 39% (active).
Under `CC(C)(C)OC(=O)N1CCC(NC(=O)c2[nH]cnc2C(=O)Nc2ccon2)CC1` stands 37% (active).
Turning to `Cc1nc2c3ccccc3nc(NNC(=O)CCC(=O)NCCN3CCN(c4ccccc4)CC3)n2n1`, the inhibition is -97.4% (inactive).
For `O=C(N/N=C/c1cccc([N+](=O)[O-])c1)c1nc2ccccc2c(=O)[nH]1` the value was 33.3% (active); for `O=C1C2C3C=CC(C3)C2C(=O)N1c1n[nH]c(-c2cccnc2)n1` (stereo not drawn), -82.5% (inactive).
For `O=C(/C=C/c1ccccc1O)c1ccco1` the value was -104% (inactive).
For `CC(=O)N1CCOc2ccc(S(=O)(=O)N3CCCC(C)C3)cc21` (stereo not drawn) the value was 54% (active); for `CN(CC(=O)Nc1ccccc1F)CC(=O)Nc1ccc(F)c(F)c1F`, 51.6% (active); for `C=CCn1c(O)c(N=Nc2ccccc2O)c2ccccc21`, 36.2% (active).
Turning to `CC(C)CCNC(=O)C1CCN(C(=O)N(C)C)CC1`, the inhibition is 88.2% (active).
For `C/C(=N/Nc1ccccc1[N+](=O)[O-])c1ccc([N+](=O)[O-])cc1` the value was -233% (inactive).
For `CN1CCN(CCNC(=O)Cn2c(=O)c3cccn3c3ccc(F)cc32)CC1` the value was 35.4% (active).
For `COc1ccccc1CN1CCC(n2nccc2NC(=O)CCCc2ccccc2)CC1` the value was -112% (inactive).
Turning to `COc1cccc(/C=N/Nc2nn3cnnc3c3ccccc23)c1O`, the inhibition was 40.4% (active).
For the molecule `COc1cc(Cl)ccc1OCc1cc(C(=O)N2CCCCCCC2)no1`, the inhibition was 34.5% (active).
`CCOc1cccc(OCCOCCOc2ccccc2C(C)=O)c1`: the inhibition was -219% (inactive).
For `O=C(NNC(=S)NC(=O)c1ccccc1[N+](=O)[O-])c1ccccc1O` the value was 27.4% (active); for `CSCCC(NS(=O)(=O)c1ccc(C)cc1)C(=O)NNC(=O)c1csc(N2CCOCC2)n1` (stereo not drawn), 48.3% (active).
Under `CCOc1ccc(CC(=O)NNC(=S)NCCc2ccccc2)cc1` stands 77.5% (active); under `N#C/C(=C\c1ccc(O)c(O)c1)C(=O)c1ccc(O)c(O)c1`, 74.3% (active).
For `O=C(CCNS(=O)(=O)c1ccccc1C(F)(F)F)NNC(=O)c1csc(N2CCOCC2)n1`, the inhibition is 0.0741% (inactive).
For `O=C(COc1ccc2ccccc2c1Br)N1CCCCC1` the value was -50.2% (inactive); for `c1ccc(CSCCc2ccncc2)cc1`, -33.2% (inactive).
For `COc1ccc(C2=Nc3cc(C)ccc3OC2)cc1` the value was 58.3% (active).
Under `CCN(CC)c1ccc(/C=N/NC(=O)c2nnn(-c3nonc3N)c2C(C)C)c(O)c1` stands 32.4% (active); under `COc1cccc(-c2nc(CS(=O)(=O)CC(=O)Nc3cc(OC)ccc3OC)c(C)o2)c1`, 31.5% (active); under `CC(C)n1cc(CN2CCC(C(=O)Nc3cccc(-c4cccc(Cl)c4)c3)CC2)cn1`, -96.7% (inactive).
Turning to `Cc1cc(C)cc(OCC(=O)NNC(=O)c2cc(C)[nH]n2)c1`, the inhibition was -94.6% (inactive).
For `Cc1ccc(Cl)cc1NC(=O)C(=O)N/N=C/c1ccc2c(c1)OCO2` the value was 40.1% (active); for `Cc1cc2nc(C3CCN(Cc4nnnn4Cc4cccs4)CC3)[nH]c2cc1C`, 79.3% (active).
`CC[n+]1c(/C=C/c2c[nH]c3ccccc23)ccc2cc(C)ccc21`: the inhibition is -85.7% (inactive).
Under `CC(C)Oc1ccc(CCC(=O)NNC(=S)NCc2ccccc2)cc1` stands 46.5% (active); under `COc1ccc(CN2CCC(n3nccc3NC(=O)CCCc3ccccc3)CC2)cc1C`, -127% (inactive).
